This is a sample that favours compounds with a hit; in the whole collection about 11% have one here.
L3MBTL1 block: inhibitors of human L3MBTL1; AID 485360; AlphaScreen L3MBTL1–H3K9me1 peptide binding; Q9Y468; actives 0.66% (n = 230,000); Potency, µM (highest dose often 57.1 µM), without a hit: top-dose activity, negative = inhibition, actives largely listed as inhibitors; note: % is set by controls: 0 for no effect and ±100 for the full control effect; nearly all actives have a fitted effect of over 60% in size
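Read-out is AlphaScreen signal from streptavidin donor and nickel chelate acceptor beads (10 ug/mL final each) bridging L3MBTL1 (50 nM) and biotinylated K9-monomethylated H3(1-15) peptide (75 nM), after 30 min compound exposure at room temperature.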
HP1b binding inh: HP1-beta chromodomain-methylated histone interaction inhibition | Potency, µM (series often up to 114 µM), for the others: at the top dose activity change, negative = inhibition, usual class: inhibitors | P83916 | AlphaScreen HP1-beta / biotin-H3K9me3 peptide binding | actives 0.56% (n = 390,000); note: nearly all actives have a fitted effect of over 70% in size
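HP1-beta protein (50 nM final) preincubated 30 min at room temperature with biotinylated H3(1-18)K9me3 peptide (50 nM) in PBS pH 7.4, 0.01% Tween-20, then compound added for 30 min. AlphaScreen streptavidin donor/nickel chelate acceptor beads (10 ug/mL final), 30 min dark, luminescence read.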
G9a block: inhibitors of human histone lysine methyltransferase G9a. Q96KQ7. actives 8.8% (n = 350,000). Potency, µM (doses to about 102 µM), for inactives: at the highest dose activity, negative = inhibition, hits mostly inhibitors. G9a H3K9 monomethylation, AlphaScreen, 2 h; note: % is set by controls: 0 for no effect and ±100 for the full control effect; nearly all actives have a fitted effect of over 75% in size
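Signal arises when biotinylated H3K9 peptide, once monomethylated, bridges streptavidin donor and antibody-captured acceptor beads. Enzyme at 20 nM was preincubated 15 min with test compounds; peptide 500 nM and SAM 20 uM then reacted for 2 h.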
BAZ2B block: blocks human BAZ2B | actives 4.4% (n = 360,000) | Potency, µM (titrated, usually from 114 µM), without a hit: at the top dose activity change, negative = inhibition, actives largely listed as inhibitors | Q9UIF8 | AID 504333 | AlphaScreen BAZ2B-H3K14Ac peptide displacement; note: % is set by controls: 0 for no effect and ±100 for the full control effect; nearly all actives have a fitted effect of over 60% in size
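BAZ2B (50 nM) with biotin-H3(5-23)K14Ac peptide (50 nM) in PBS pH 7.4, 0.01% Tween-20, preformed 30 min, then compound 30 min at room temperature; top concentration 110uM. AlphaScreen streptavidin donor/nickel chelate acceptor beads (10 ug/mL final), 20 min dark, signal read.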
JMJD2A Tudor: JMJD2A Tudor domain (human) inhibition; AlphaScreen JMJD2A-Tudor / H3K4me3 peptide binding; O75164; actives 4.4% (n = 390,000); Potency, µM (series often up to 114 µM), inactives show at the top dose activity change, negative = inhibition, actives largely listed as inhibitors; note: % is set by controls: 0 for no effect and ±100 for the full control effect; nearly all actives have a fitted effect of over 50% in size
Active calls of the source: *; ? = inconclusive; . = not tested or not shown; [ ] = dose if it differs, or a comment. Calls come from the whole dose curve; as a rule, active = well fitted inhibition curve with a large enough effect; inconclusive = small, poorly fitted or top-dose-only effect; inactive = no such curve, though single readings can be large or run the other way. Potency is the fitted concentration of half-maximal effect.

SMILES | L3MBTL1 block | HP1b binding inh | G9a block | BAZ2B block | JMJD2A Tudor
COc1ccc(C)cc1-n1nnnc1SCC(=O)NC1CCS(=O)(=O)C1 (stereo not drawn) | 6% | 38% | 0%[12.7 µM] | -3% | -3%
Brc1ccc(-c2ccc(CNCCSc3nnnn3-c3ccccc3)o2)cc1 | . | 8% | 16µM* | 20µM* | -35%
Cc1cc(C(=O)NNC(=S)NC2CCCCC2)cs1 | . | 35% | 30% | -2% | 7%
Cc1[nH]n(-c2ccccc2)c(=O)c1C=Nc1cccc2cccnc12 | -9% | -12% | ? | -38% | ?
Cc1cc(C)cc(C(=O)N2CC(=O)Nc3ccc(C)cc3C2c2ccccc2)c1 (stereo not drawn) | . | -1% | 2%[59 µM] | -22% | -35%
Cc1c(P(=S)(c2ccccc2)c2ccccc2)c2ccccc2n1CCc1ccccc1 | . | . | . | . | -22%
CCOc1ccc(C(O)c2nccn2Cc2ccccc2)cc1 (stereo not drawn) | -3% | 30% | ? | -38% | -22%
Cc1nnc(N/N=C\c2ccc(-c3cccc(C(=O)O)c3)o2)n1N | ? | -9% | 40µM* | 79µM* | 25µM*
CCc1ccccc1NC(=O)CCCSc1nc2ccccc2s1 | 10% | 20% | 2%[59 µM] | -5% | -8%
COc1ccc(N2C(=O)CC(Sc3nc(C)c4c(n3)CCCC4)C2=O)cc1 (stereo not drawn) | -4% | 34% | -45% | 8% | -13%
FC(F)(F)c1ccc(Cl)c(N/N=C/c2ccc(N3CCOCC3)s2)c1 | -17% | -12% | 4µM* | -31% | ?
COc1ccc(C(=O)Nc2ccc(N3CCCC3)cc2)cc1Br | -6% | 12% | 40µM* | 0% | ?
Cc1nnc(-c2ccc(N3CCCCCC3)c([N+](=O)[O-])c2)o1 | 0% | -12% | 45µM* | ? | ?
O=C(O)CC12CSc3[nH]c(=O)sc3C1c1ccccc1OC2=O (stereo not drawn) | . | . | 50µM* | -6% | .
O=S1(=O)C2CC3C=CC2(O3)C(O)C(Cc2ccccc2)N1Cc1cccc(C(F)(F)F)c1 (stereo not drawn) | . | 45% | . | . | -6%
O=C1CCCc2cc(S(=O)(=O)NCC3CCC(C(=O)Nc4ccc(Cl)cc4)CC3)ccc2N1 (stereo not drawn) | . | 23% | -16%[59 µM] | -1% | -7%
COc1ccc(Br)cc1C1Nc2cccc3cccc(c23)N1 | 9%[2.29 µM] | -17% | -6%[0.501 µM] | 45µM* | ?
COc1ccc(Oc2cc(Cl)nc(N)n2)cc1 | 2% | 36% | 50µM* | -19% | -5%
Cc1cc2n(n1)SC(Nc1ccc(F)cc1)N2 (stereo not drawn) | -1% | -12% | 1.4µM* | 2% | 20µM*
CC1CC(C)(C)N2C(=O)C3(Nc4ccccc4S3)c3cccc1c32 (stereo not drawn) | . | -2% | 45µM* | 50µM* | 50µM*
COc1ccc(/C=N/N2C(=O)CSC2=S)cc1Br | -28% | -12% | 2%[12.7 µM] | -1% | ?
Cc1ccc(C(=O)N/N=C/c2cccc(OC(=O)/C=C/c3ccco3)c2)cn1 | 32µM* | ? | 45µM* | 50µM* | -4%[11.4 µM]
COc1ccc(NC(C)=O)cc1S(=O)(=O)Nc1ccc(OCc2ccccc2)cc1 | . | -6% | 45µM* | ? | ?
COc1cc2c(cc1OC)CN(C(=O)c1cccc([N+](=O)[O-])c1)CC2 | 2% | -9% | 19%[12.7 µM] | -11% | 50µM*
Cc1cc(-c2ccco2)c(C#N)c2nc3ccccc3n12 | -25% | 49% | 13µM* | -27% | -6%[57.1 µM]
SMILES | L3MBTL1 block | HP1b binding inh | G9a block | BAZ2B block | JMJD2A Tudor
Cc1ccc(-c2cc(C(=O)Nc3cc([N+](=O)[O-])ccc3C)no2)cc1F | . | 36% | -44%[59 µM] | -3% | -7%
COc1ccc(S(=O)(=O)NNC(N)=S)cc1 | 12% | 45% | 16µM* | . | 8.9µM*
CC1=C(C(=O)Nc2ccc(Cl)cc2)C(C(C)C)n2nc(SCc3ccc(Cl)cc3)nc2N1 (stereo not drawn) | . | 8% | -20%[59 µM] | -1% | -12%
C=CCc1ccccc1OCCNCc1ccccc1 | . | ? | 8.9µM* | ? | 0.89µM*
COc1ccc(NC(=O)Cc2coc3cc(C)c(C(C)C)cc23)cc1S(=O)(=O)N1CCOCC1 | -6% | 8% | 10µM* | ? | -30%
Cc1c(C(=O)Nc2ccc(S(N)(=O)=O)cc2)oc2ccc(Cl)cc12 | 3% | 0% | . | -6% | -15%[57.1 µM]
CCc1cccc(NC(=O)CN2C(=O)COc3ccc(S(=O)(=O)Nc4ccccc4)cc32)c1 | . | -1% | 1%[59 µM] | -24% | -23%
Cc1cccc(-n2cc(-c3ccccc3)c3c(NC(C)C)ncnc32)c1 | . | 18% | -28%[59 µM] | -23% | -22%
O=C(O)c1ccccc1/C=N/N1CCN(C2c3ccccc3-c3ccccc32)CC1 | -17% | 5% | 40µM* | -37% | -29%
CC1Cc2cc(/C(O)=C3/C(=O)C(=O)N(CCCn4ccnc4)C3c3cccnc3)ccc2O1 (stereo not drawn) | 7% | 8% | 50µM* | ? | 14µM*
COc1ccc(N2C(=O)CN=C2Nc2nc(C)cc(C)n2)cc1 | -1% | 7% | -18%[12.7 µM] | 5% | 45µM*
COc1cc(/C=C(\C#N)c2nc3ccccc3[nH]2)cc(Cl)c1OCc1ccccc1Cl | . | 46% | 11%[59 µM] | -3% | -3%
CCOC(=O)c1c(NC(=O)Cn2cnc([N+](=O)[O-])n2)sc2c1CCCC2 | 2% | -10% | 45µM* | 8% | -16%
Cc1cc(C(=O)CSc2ncccn2)c(C)n1Cc1ccco1 | -1% | 48% | 45µM* | 8% | -11%
COc1cc(CN2CCCCCC2)cc(OC)c1OC | 9% | ? | 32µM* | ? | 5µM*
O=C(CC(Nc1ccc(F)cc1)C(=O)O)c1ccccc1 (stereo not drawn) | 28%[11.4 µM] | 42% | 10µM* | -9% | -14%
COc1ccccc1C(c1nnnn1C(C)(C)C)N1CCCCCC1 (stereo not drawn) | 1% | 42% | 25µM* | -31% | -13%
O=S(=O)(Nc1nc(-c2sccc2Cl)cs1)c1cc(Cl)ccc1Cl | -2% | ? | ? | 50µM* | 50µM*
CC1CC(C)CN(c2nc(N(C)c3ccccc3)nc(N)c2[N+](=O)[O-])C1 (stereo not drawn) | -9% | -25% | 10µM* | ? | 40µM*
O=C(CSC1=Nc2ccccc2C2=NC(Cc3ccccc3)C(=O)N12)Nc1ccccc1F (stereo not drawn) | . | 49% | -6%[59 µM] | 2% | -21%
Cc1ccc(NC(=O)N2CCc3c(sc4c3CCCC4)C2c2ccccc2)cc1F (stereo not drawn) | . | 24% | -2%[12.7 µM] | -38% | -6%
COc1ccccc1NC(=O)CN1CCN(CC(=O)Nc2cc(NC(C)=O)ccc2OC)CC1 | 6% | 47% | 40µM* | 6% | -5%
COc1ccc(C(C)=O)cc1COC(=O)CSCC(=O)Nc1ccc(C)cc1 | 3% | 26% | 1%[0.501 µM] | 79µM* | -8%
CCOC(=O)c1sc(NNC(=O)c2ccc(C)cc2)nc1C | -7% | 38% | ? | -3% | -12%
O=C(O)c1ccc(-n2cccn2)nc1 | 10% | 1% | . | 5% | -16%

Screening results (PubChem BioAssay)
